{"source": "PubChem BioAssay (NCI)", "note": "The panel holds about 83,000 compounds, 20% with a hit somewhere; the sample as a whole holds those more often.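 48-hour exposure, single concentration, 96-well plates; percent growth endpoint where 0 means no net growth. Active: below 10.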 Values without a mark were called inactive. Calls of active or inactive are those of the source."}
{"tested_on": "HL-60(TB) leukemia", "assay": "NCI-60 one-dose screen, 48 h (100 = growth as untreated, 0 = no growth, -100 = all killed)", "conditions": "10 µM unless noted"}
{"smiles": "COc1cc2ncnc(Nc3ccc(S(=O)(=O)Nc4nccs4)cc3)c2cc1OCCCN1CCCC1", "growth": "109%"}
{"smiles": "Nc1cc2c(cc1Cl)-c1ccc(Cl)cc1C2=O", "growth": "75.7%"}
{"smiles": "C/C(=N\\NC(=O)CSc1nc2ccccc2c(=O)n1CCc1ccc(S(N)(=O)=O)cc1)c1ccccn1", "growth": "33.8%"}
{"smiles": "CCCOC(=O)c1c(C)n(C)c2scc[n+]12", "growth": "92.6%"}
{"smiles": "COc1cc(-c2c3sc(=O)[nH]c3nc3c2c(=O)[nH]n3C(C)C)cc2c1OCO2", "growth": "116%"}
{"smiles": "Cc1ccccc1NC(=O)c1sc2nc3c(cc2c1N)CCCC3", "growth": "11.8%"}
{"smiles": "CC(C)Cc1ccc([C@H](C)C(=O)O)cc1", "growth": "92.9%"}
{"smiles": "O=C(Nc1cccc(Cl)c1)Oc1c(Br)c(Br)c(Br)c(Br)c1Br", "growth": "88.4%"}
{"smiles": "CSC1=Nc2c(c(C)c(-c3ccccc3)n2CCCCl)C2=NC(=O)CN12", "growth": "27.4%"}
{"smiles": "COc1ccc(-c2oc3cc(O)c(OC)c(O)c3c(=O)c2OC)cc1O", "growth": "-8.34% (active)"}
{"smiles": "CC(C)[C@H](NC(=O)Cn1cc(C(=O)O)nn1)C(=O)O", "growth": "123%"}
{"smiles": "COc1cccc(/C=C/C(=O)c2c(C)nc3ccccc3c2/C=C/c2ccccc2)c1OC", "growth": "13.6%"}
{"smiles": "CCC(CC(C)C)Nc1ccc(NC(CC)CC(C)C)cc1", "note": "(stereo unspecified)", "growth": "35.3%"}
{"smiles": "COC(c1ccc2ccccc2c1)C(C)C(F)F", "note": "(stereo unspecified)", "growth": "103%"}
{"smiles": "O=C1COCCN1c1ccc(NCc2cn(Cc3cccc4ccccc34)c3ccccc23)cc1", "growth": "96.4%"}
{"smiles": "O=C(C1=Cc2cc3ccccc3n2Cc2cnnn21)c1ccc(O)cc1", "growth": "41.7%"}
